PPARg SRC-1 ag: PPARgamma agonists recruiting SRC-1 coactivator, primary screen, biochemical | AID 631, 2007 | 0.41% of 200,000 active | activation, % at 8 µM | Peroxisome proliferator-activated receptor gamma (Homo sapiens), P37231 | PPARgamma-SRC-1 coactivator recruitment biochemical assay; in the data active = activation above about 19%
PPARg SRC3 recr: PPARgamma agonists recruiting SRC-3 coactivator, primary screen, biochemical; activation, % at 8 µM; Peroxisome proliferator-activated receptor gamma (Homo sapiens), P37231; biochemical PPARgamma/SRC-3 coactivator recruitment assay; 0.26% of 200,000 active; in the data active = activation above about 23%
SRC1 TRFRET art: TR-FRET detection interference compounds, primary screen, artefact control for PPARgamma SRC-1 recruitment agonists, biochemical, TR-FRET emission ratio | TR-FRET detection artefact counter-screen; stronger effect = higher value | TR-FRET ratio at 8 µM | 0.34% of 99,000 active | AID 1051, 2008; in the data active = TR-FRET ratio above about 2300
PPARg SRC2 recr: agonists of PPARg-SRC-2 recruitment, primary screen, biochemical, HTS | 0.34% of 200,000 active | activation, % at 8 µM | Peroxisome proliferator-activated receptor gamma (Homo sapiens), P37231 | AID 1032, 2008 | PPARgamma LBD-SRC-2 recruitment
SRC2 TRFRET art: TR-FRET signal artefacts, primary screen, artefact control for PPARgamma SRC-2 agonist project, biochemical | TR-FRET artefact counter-screen; stronger effect = higher value | TR-FRET ratio at 8 µM | 0.4% of 200,000 active; in the data active = TR-FRET ratio above about 2000
SRC3 TRFRET art: TR-FRET detection interference compounds, artefact control for PPARgamma SRC-3 recruitment agonists, biochemical, TR-FRET ratio | TR-FRET artefact counter-screen, PPARgamma/SRC-3 format; stronger effect = higher value | TR-FRET ratio at 8 µM | 0.39% of 99,000 active | AID 1048, 2008; in the data active = TR-FRET ratio above about 2000
PPARg SRC2 ag: agonists of PPARgamma SRC-2 coactivator recruitment, confirmation, biochemical, HTS; shares compounds with PPARg SRC3 recr; biochemical SRC-2 recruitment by PPARgamma; activation, % at 8 µM; 52% of 790 active; AID 1297, 2008
PPARg SRC1 ag: PPARgamma agonists recruiting SRC-1 coactivator, confirmation, biochemical; shares compounds with PPARg SRC3 recr; PPARgamma–SRC-1 coactivator recruitment biochemical assay; activation, % at 8 µM; 43% of 790 active; AID 1300, 2008; in the data active = activation above about 20%
PPARg SRC3 ag: PPARgamma-driven SRC-3 coactivator recruitment agonists, confirmation, biochemical. shares compounds with PPARg SRC3 recr. biochemical PPARgamma-SRC-3 coactivator recruitment, agonist mode. activation, % at 8 µM. 29% of 790 active; in the data active = activation above about 24%
Hits are given with their value; n = inactive; x = no result shown. Sampled rows, rich in hits. Any-hit rate of the full collection: about 0.84%. Cut-off read from the data, not from the text of the source, unless noted: active = activation above about 22%; inactive = the rest.

SMILES | PPARg SRC-1 ag | PPARg SRC3 recr | SRC1 TRFRET art | PPARg SRC2 recr | SRC2 TRFRET art | SRC3 TRFRET art | PPARg SRC2 ag | PPARg SRC1 ag | PPARg SRC3 ag
N#Cc1cc2c(nc1SC1CCCCC1O)CCCC2 (configuration not stated) | n | n | x | n | n | x | x | x | x
CNC(=O)c1ccc(CNC(=O)OCc2ccccc2)cc1 | n | n | n | n | n | n | x | x | x
Cc1c2cc(O)c(=O)cc-2oc2cc(O)c(O)cc12 | n | 27 | x | n | n | x | n | n | n
CSCCNC(=O)c1cccc(Cl)c1 | n | n | n | n | n | n | x | x | x
Cc1ccc(C(c2nnnn2CC2CCCO2)N2CCN(c3cccc(C)c3C)CC2)cc1 (configuration not stated) | n | n | x | n | n | x | x | x | x
Cc1ccc(-n2cc(CNCC3CC(=O)N(C4CC4)C3)c(-c3cccc(C)c3)n2)cc1 (configuration not stated) | n | n | n | n | n | n | x | x | x
O=C1c2ccccc2C(=O)N1Cc1cnc(N2CCN(c3ccccc3)CC2)s1 | n | n | n | n | n | n | x | x | x
CCOc1ccc(S(=O)(=O)N(C)c2ccc(OCC(=O)Nc3nc(-c4cc(OC)ccc4OC)cs3)cc2)cc1 | 25 | n | 2860 | 26 | 2453 | 2621 | 32 | 26 | n
Cn1cc(SCC(=O)Nc2ccc3c(c2)OCO3)c2ccccc21 | n | n | x | n | n | x | x | x | x
CCCCc1ccc(N=N/C(C(=O)Nc2cc(OC)c(NC(C)=O)cc2OC)=C(/C)O)cc1 | n | n | n | n | n | n | x | x | x
O=C(O)C1=C[C@H](c2csc3ccccc23)C[C@H](OCc2ccc(CO)cc2)O1 | 23.8 | n | n | n | n | n | n | n | n
COc1ccc(C2CC(c3cccs3)=NN2C(=O)COC(=O)C2CCCCC2)cc1OC (configuration not stated) | n | n | n | n | n | n | x | x | x
CCNc1sc(S(C)(=O)=O)nc1S(=O)(=O)c1ccc(Cl)cc1 | n | n | n | n | n | n | x | x | x
O=C(COC(=O)c1sc2ccccc2c1Cl)NC1CCCCC1 | n | n | n | 115 | 4050 | n | x | x | x
CCC(OC(=O)c1cc2sccc2n1C)C(=O)NCc1ccco1 (configuration not stated) | 31.4 | n | x | n | n | x | n | 24.9 | 26.4
Cn1nc(-c2ccccc2)c(C(=O)Nc2ccc(C(F)(F)F)cc2)c1Cl | n | 32 | x | n | n | x | x | x | x
C1=CC2CC1CC2CN1CCN(Cc2ccccc2)CC1 (configuration not stated) | n | n | x | n | n | x | x | x | x
Nc1c(C(=O)Nc2ccc(F)cc2)sc2nc(-c3ccco3)ccc12 | n | n | x | n | n | x | x | x | x
COC(=O)c1c(NC(=S)Nc2ccccc2Cl)sc(C)c1C | 22 | 38 | x | 31 | 2012 | x | 31 | 24 | n
Cc1cc(N2CCC(C(=O)NC3CC3)CC2)nc(-c2ccccc2)n1 | n | n | x | n | n | x | x | x | x
C=CCc1ccc(OCCCCCN2CCOCC2)c(OC)c1 | n | n | x | n | n | x | x | x | x
Cc1cccc(N2CCN(C(=O)c3ccncc3)CC2C)c1 (configuration not stated) | n | n | x | n | n | x | x | x | x
CN(CCCNC(=O)CSc1cc(=O)n(C)c2ccc(Cl)cc12)Cc1ccccc1 | 51 | 46 | 3259 | 58 | 2374 | 3068 | 40 | 24 | n
COC(=O)CSc1ncnc2c1sc1nc3c(cc12)COC(C)(C)C3 | n | n | n | 24 | n | n | n | n | n
CCOC(=O)c1cccc(NC(=O)CSc2nnc(COc3ccccc3C)o2)c1 | 20 | n | x | n | n | x | n | n | n
SMILES | PPARg SRC-1 ag | PPARg SRC3 recr | SRC1 TRFRET art | PPARg SRC2 recr | SRC2 TRFRET art | SRC3 TRFRET art | PPARg SRC2 ag | PPARg SRC1 ag | PPARg SRC3 ag
Cc1ccc2nc(-c3cccc(NC(=O)c4ccc5c(c4)OCCO5)c3)oc2c1 | n | n | x | n | n | x | x | x | x
COCc1cc(SC2CCCCC2)nc(C)n1 | n | n | n | n | n | n | x | x | x
COc1ccc(N2CCN(Cc3nc(N)nc(Nc4ccccc4OC)n3)CC2)cc1 | n | n | x | n | n | x | x | x | x
Cn1c(=O)cc(SCC(=O)N2CCCC2)c2ccc(Cl)cc21 | 72 | 87 | x | 87 | 3299 | x | 42 | 29 | 30
Cc1ccc(S(=O)(=O)N2CCOCC2)cc1NC(=O)COC(=O)c1cc(=O)c2ccccc2o1 | n | n | n | n | n | n | x | x | x
Cc1ccc(-c2n[nH]c(=S)n2C)cc1Cl | 26 | n | n | n | n | n | n | n | n
COc1ccc(C2CC(c3ccccc3)=NN2C(=O)COC(=O)c2cnc(Cl)c(Cl)c2)cc1 (configuration not stated) | n | n | n | n | n | n | x | x | x
Cc1ccc(/C(O)=C2\C(=O)C(=O)N(c3cc(C)on3)C2c2cccc(Cl)c2)cc1 (configuration not stated) | n | n | x | n | n | x | x | x | x
Cc1ccc(C=Nc2ccc(N(C)C)cc2)o1 | 65.2 | 101.9 | x | 101.6 | 3126 | x | n | n | n
CC(C)(O)C#Cc1ccc(CN2CCN(C3CCCCC3)C(CCO)C2)cc1 (configuration not stated) | 24.3 | n | 2568 | n | n | n | x | x | x
CC(=O)N1CCCc2cc(S(=O)(=O)N3CCN(c4ccccn4)CC3)ccc21 | n | n | n | n | n | n | x | x | x
CC(C)NC(=O)NC(=O)COC(=O)c1ccccc1F | n | n | n | n | n | n | x | x | x
CSc1c(SCc2ccccc2)cnn(-c2ccccc2)c1=O | 24.5 | n | 2714 | 27.3 | n | 2060 | 49.9 | 35.7 | 32.6
CCOC(=O)C1CCN(c2c(C(=O)c3ccccc3)cnc3ccc(Cl)cc23)CC1 | n | n | n | n | n | n | x | x | x
O=C(NCCN1C(=O)S/C(=C\c2ccc(F)cc2)C1=O)c1cccc(S(=O)(=O)N2CCOCC2)c1 | n | n | n | n | n | n | x | x | x
CCCC(=O)Nc1nc(C)c(C(C)=O)s1 | 35.1 | n | 2803 | 30.3 | 2441 | 2466 | 32.1 | 21.3 | n
CCOC(=O)c1sc(=S)n(-c2ccccc2Cl)c1SC | 29.5 | 30.7 | x | 30.8 | n | x | 40.4 | 35.9 | 28.7
Cc1nn(CC(=O)Nc2cccnc2)c(C)c1[N+](=O)[O-] | n | n | n | n | n | n | x | x | x
CN(C)CCN1C(=O)C(O)=C(C(=O)c2cc3ccccc3o2)C1c1cccc(Br)c1 (configuration not stated) | 36 | 58 | x | 45 | 2387 | x | 38 | 26 | 26
CCN(CC)S(=O)(=O)c1ccc2oc(C(=O)Nc3ccc(OC)cc3OC)c(C)c2c1 | 19 | n | x | n | n | x | n | n | n

Source: PubChem BioAssay
